From PubChem BioAssay (EPA / NIEHS) come the findings set out here.

Records with an inconclusive call do not appear. Active and inactive are the calls of the source. How the source made its calls: active means hit-call score of the fitted dose curve at least 0.9, where 1 is the maximum; inconclusive means response in the unintended direction; inactive means score below 0.9.

Sequence of Glycogen synthase kinase-3 beta (Homo sapiens) (P49841 whole entry, looked up): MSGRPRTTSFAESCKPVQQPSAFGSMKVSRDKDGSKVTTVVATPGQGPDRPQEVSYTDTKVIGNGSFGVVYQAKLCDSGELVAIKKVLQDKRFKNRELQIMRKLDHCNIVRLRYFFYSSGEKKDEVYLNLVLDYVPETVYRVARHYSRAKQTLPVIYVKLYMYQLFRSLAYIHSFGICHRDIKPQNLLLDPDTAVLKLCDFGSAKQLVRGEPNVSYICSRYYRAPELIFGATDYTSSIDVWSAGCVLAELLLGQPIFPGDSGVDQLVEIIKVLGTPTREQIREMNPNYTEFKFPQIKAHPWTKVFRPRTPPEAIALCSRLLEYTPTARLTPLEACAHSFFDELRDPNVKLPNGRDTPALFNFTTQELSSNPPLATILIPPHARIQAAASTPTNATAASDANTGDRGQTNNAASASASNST

In one test the target is Glycogen synthase kinase-3 beta (Homo sapiens) (UniProt P49841). The experiment in a line: NVS_ENZ_hGSK3b: NovaScreen (NVS) Enzymatic Assay for human Glycogen Synthase Kinase-3 beta (GSK3b) (AID 2283165). The method, boiled down:
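Recombinant enzyme with specific fluorescent substrate, 1 h, product separated by electrophoretic mobility shift. Primary duplicate screen at 25 uM; actives (e.g. 30% inhibition) followed in singleton concentration-response to 50 uM. Signal loss fitted versus DMSO.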
Take `CC(C)(OO)c1ccccc1`: the call was inactive.

For `CCCCCCCCc1ccc(O)cc1`, the result was inactive.

With `Cc1ccccc1N`, the compound was classed as inactive.

As to `O=C1C2(Cl)C3(Cl)C4(Cl)C(Cl)(Cl)C5(Cl)C3(Cl)C1(Cl)C5(Cl)C24Cl` (stereo not drawn), the compound was classed as inactive.

Consider `COc1cc(-c2ccc(N)c(OC)c2)ccc1N`, for which the compound was called inactive.

For the compound `CC(C)(C)CC(C)(C)c1ccc(O)cc1`, the result was inactive.

In a further test the target is Mitogen-activated protein kinase 3 (Homo sapiens) (UniProt P27361). The test is described as follows: NVS_ENZ_hMAPK3: NovaScreen (NVS) Enzymatic Assay for human Mitogen-Activated Protein Kinase 3 (MAPK 3) (AID 2283177). In short, it runs like this: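 Chemicals were first tested in duplicate at 25 uM, with hits re-run as concentration series (max 50 uM). Recombinant enzyme activity, measured 1 h post-dose in a cell-free format, was read by fluorescence/mobility shift relative to DMSO.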
Sequence of Mitogen-activated protein kinase 3 (Homo sapiens) (P27361 whole entry, looked up): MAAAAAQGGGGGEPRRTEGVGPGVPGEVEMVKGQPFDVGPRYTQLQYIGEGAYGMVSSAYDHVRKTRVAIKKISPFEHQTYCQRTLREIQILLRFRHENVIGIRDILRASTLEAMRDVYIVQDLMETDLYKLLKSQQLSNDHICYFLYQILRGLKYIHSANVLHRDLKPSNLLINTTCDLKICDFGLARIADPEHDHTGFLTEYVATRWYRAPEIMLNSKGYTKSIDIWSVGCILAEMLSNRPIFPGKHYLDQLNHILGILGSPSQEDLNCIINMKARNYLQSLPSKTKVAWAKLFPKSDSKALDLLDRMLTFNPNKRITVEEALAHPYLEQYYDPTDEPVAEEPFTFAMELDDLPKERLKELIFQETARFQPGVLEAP
On to `CC12CC1(C)C(=O)N(c1cc(Cl)cc(Cl)c1)C2=O` (stereo not drawn), for which the AC50 was 40.6 µM (active).

In the case of `Cn1sc(Cl)cc1=O`, the compound was classed as inactive.

In the case of `C[C@@H]1C[C@@H]([C@H](O)CC2CC(=O)NC(=O)C2)C(=O)[C@@H](C)C1`, the compound was called inactive.

The target in another test is human Matrix Metalloproteinase-1 (MMP1), MMP1 (gene 4312) (UniProt P03956). The experiment in a line: NVS_ENZ_hMMP1: NovaScreen (NVS) Enzymatic Assay for human Matrix Metalloproteinase-1 (MMP1) (AID 2283181). The procedure: NVS_ENZ_hMMP1 is a biochemical, single-readout assay that uses extracted gene-proteins in a cell-free assay. Measurements were taken 1 hour after chemical dosing in a 96-well plate.NVS_ENZ_hMMP1 is one of one assay component(s) measured or calculated from the NVS_ENZ_hMMP1 assay. It is designed to make measurements of enzyme activity, a form of enzyme reporter, as detected with fluorescence intensity signals by Fluorescence technology.Data from the assay component NVS_ENZ_hMMP1 was analyzed into 1 assay endpoint. This assay endpoint, NVS_ENZ_hMMP1, was analyzed in the positive analysis fitting direction relative to DMSO as the negative control and baseline of activity. Using a type of enzyme reporter, loss-of-signal activity can be used to understand changes in the enzymatic activity as they relate to the gene MMP1. Furthermore, this assay endpoint can be referred to as a primary readout, because this assay has produced multiple assay endpoints where this one serves a enzymatic activity function. To generalize the intended target to other relatable targets, this assay endpoint is annotated to the protease intended target family, where the subfamily is matrix metalloproteinase.
Sequence of human Matrix Metalloproteinase-1 (MMP1), MMP1 (gene 4312) (P03956 whole entry, looked up): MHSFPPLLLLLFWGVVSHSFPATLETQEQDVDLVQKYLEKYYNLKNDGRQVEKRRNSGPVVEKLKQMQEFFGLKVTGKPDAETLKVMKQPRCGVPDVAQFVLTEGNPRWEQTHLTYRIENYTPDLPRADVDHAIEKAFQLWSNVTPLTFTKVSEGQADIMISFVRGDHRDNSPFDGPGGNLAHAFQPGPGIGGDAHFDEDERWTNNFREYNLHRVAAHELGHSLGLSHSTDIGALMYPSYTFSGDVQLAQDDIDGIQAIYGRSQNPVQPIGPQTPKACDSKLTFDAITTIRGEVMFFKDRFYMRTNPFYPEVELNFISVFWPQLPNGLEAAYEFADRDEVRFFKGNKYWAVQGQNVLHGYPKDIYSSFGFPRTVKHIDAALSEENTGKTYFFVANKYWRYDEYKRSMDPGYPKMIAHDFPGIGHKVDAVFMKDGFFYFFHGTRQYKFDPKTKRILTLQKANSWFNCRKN
Binding assays used specific radioligands (tritiated, iodinated) with non-radioactive competitive displacement ligands in agonist or antagonist protocols (as indicated) and various reference compounds and inhibitors to titrate specific binding to receptors and transporters. Most enzyme assays (CYPs, kinases, phosphatases, proteases, HDACs) used recombinant protein and specific substrates (fluorescence mostly, some colorimetric and radioactive) and inhibitors, followed by a biochemical separation of substrate and product. All assays for the biochemical HTS were initially run in duplicate at a single concentration (10 uM for CYP450 assays and 25 uM for all others). Assay-chemical combinations meeting a pre-defined threshold (e.g., 30% inhibition and other criteria defined below) were then run in singleton concentration-response format with maximum concentration of 20 uM for CYPs and 50 uM for all others. Each assay was run with positive and negative controls, and concurrent controls on every plate. The follow-up (secondary) screen tested active chemical-pairs in concentration series, as well as a few additional assays not tested in the primary screen, some selected negative inactives, and several cases re-run in the concentration series for confirmatory purposes.
In the case of `O=C(O)C(Cl)(Cl)Cl`, the outcome was inactive.

Turning to `C=C(C)C(=O)[O][Sn]([CH2]CCC)([CH2]CCC)[CH2]CCC`, the AC50 is 3.07 µM (active).

Regarding `CC(=O)[O][Hg][c]1ccccc1`, the AC50 was 6.38 µM (active).

For the compound `CCN1CCC2(CC1)COc1cc3c(cc12)N(C(=O)c1ccc(-c2ccc(-c4nnc(C)o4)cc2C)cc1)CC3`, the result was inactive.

The AC50 is the concentration at which the activity in the assay is half-maximal.
